Among all 5,500 compounds or so, about 2,000 (36%) were called active. Roughly 18% stayed inconclusive and do not appear here. Rule as the data show it: active = normalized growth mostly below about 0.91 (no sharp cut-off); inconclusive = no clear call, values can overlap the other calls; inactive = mostly above about 0.92. The list shows a part of the results.
Assay: chemical genetic growth profiling, strain panel (AID 1159580);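 also: tested at 20 µM; growth read once vehicle control cultures reached saturation at 30 °C; 1 = growth at the plate median or of vehicle wells; lower values mean less growth of the strain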
Details: growth OD

Measured: normalized growth

COc1cc(C(=O)O)c(O)c2c1OCO2
inactive: S. cerevisiae deletion strains, locus YAL013W, strain DEP1, active compounds read low 1.01 | S. cerevisiae deletion strains, locus YBR021W, strain FUR4, active compounds read low 0.999 | S. cerevisiae deletion strains, locus YBR229C, strain ROT2, active compounds read low 0.999 | S. cerevisiae deletion strains, locus YCL029C, strain bik1, active compounds read low 0.995 | S. cerevisiae deletion strains, locus YDL035C, strain GPR1, active compounds read low 1.02 | S. cerevisiae deletion strains, locus YDL074C, strain BRE1, active compounds read low 1.05 | S. cerevisiae deletion strains, locus YDL101C, strain DUN1, active compounds read low 1.01 | S. cerevisiae deletion strains, locus YDL134C, strain PPH21, active compounds read low 1.01 | S. cerevisiae deletion strains, locus YDL185W, strain tfp1, active compounds read low 1 | S. cerevisiae deletion strains, locus YDL192W, strain arf1, active compounds read low 1 | S. cerevisiae deletion strains, locus YDR101C, strain arx1, active compounds read low 0.989 | S. cerevisiae deletion strains, locus YDR150W, strain NUM1, active compounds read low 1.01 | S. cerevisiae deletion strains, locus YDR162C, strain NBP2, active compounds read low 1.02 | S. cerevisiae deletion strains, locus YDR318W, strain mcm21, active compounds read low 1 | S. cerevisiae deletion strains, locus YDR388W, active compounds read low 1 | S. cerevisiae deletion strains, locus YDR502C, strain sam2, active compounds read low 0.999 | S. cerevisiae deletion strains, locus YEL061C, strain CIN8, active compounds read low 1 | S. cerevisiae deletion strains, locus YER110C, active compounds read low 1 | S. cerevisiae deletion strains, locus YER155C, strain BEM2, active compounds read low 1 | S. cerevisiae deletion strains, locus YER167W, strain BCK2, active compounds read low 1.01 | S. cerevisiae deletion strains, locus YGL078C, strain dbp3, active compounds read low 1.01 | S. cerevisiae deletion strains, locus YGL086W, strain mad1, active compounds read low 1 | S. cerevisiae deletion strains, locus YGL248W, strain PDE1, active compounds read low 1.01 | S. cerevisiae deletion strains, locus YGR078C, strain PAC10, active compounds read low 1.03 | S. cerevisiae deletion strains, locus YGR135W, strain pre9, active compounds read low 0.996 | S. cerevisiae deletion strains, locus YGR229C, strain SMI1, active compounds read low 1.02 | S. cerevisiae deletion strains, locus YGR252W, strain gcn5, active compounds read low 1.02 | S. cerevisiae deletion strains, locus YHR030C, strain SLT2, active compounds read low 1.01 | S. cerevisiae deletion strains, locus YHR079C, strain IRE1 (second series), active compounds read low 1 | S. cerevisiae deletion strains, locus YHR094C, strain hxt1, active compounds read low 1 | S. cerevisiae deletion strains, locus YHR129C, strain ARP1, active compounds read low 1.01 | S. cerevisiae deletion strains, locus YHR200W, strain rpn10, active compounds read low 1.01 | S. cerevisiae deletion strains, locus YIL066C, strain RNR3, active compounds read low 1.02 | S. cerevisiae deletion strains, locus YIL073C, strain SPO22, active compounds read low 1.02 | S. cerevisiae deletion strains, locus YIL125W, strain kgd1, active compounds read low 1 | S. cerevisiae deletion strains, locus YIR030C, strain dcg1, active compounds read low 1 | S. cerevisiae deletion strains, locus YJL095W, strain BCK1, active compounds read low 1.01 | S. cerevisiae deletion strains, locus YJL134W, strain LCB3, active compounds read low 1 | S. cerevisiae deletion strains, locus YJL168C, strain set2, active compounds read low 1 | S. cerevisiae deletion strains, locus YJL187C, strain SWE1 (second series), active compounds read low 1.01 | S. cerevisiae deletion strains, locus YJR043C, strain POL32, active compounds read low 1.02 | S. cerevisiae deletion strains, locus YJR075W, strain HOC1, active compounds read low 1 | S. cerevisiae deletion strains, locus YKL009W, strain mrt4, active compounds read low 1.01 | S. cerevisiae deletion strains, locus YKL068W, active compounds read low 1.01 | S. cerevisiae deletion strains, locus YKL085W, strain MDH1 (second series), active compounds read low 1 | S. cerevisiae deletion strains, locus YKL085W, strain MDH1, active compounds read low 1 | S. cerevisiae deletion strains, locus YKL190W, strain CNB1, active compounds read low 1.01 | S. cerevisiae deletion strains, locus YKR001C, strain vps1, active compounds read low 1.01 | S. cerevisiae deletion strains, locus YLR039C, strain RIC1, active compounds read low 1.04 | S. cerevisiae deletion strains, locus YLR058C, strain SHM2, active compounds read low 1.01 | S. cerevisiae deletion strains, locus YLR102C, strain apc9, active compounds read low 1 | S. cerevisiae deletion strains, locus YLR262C, strain YPT6, active compounds read low 1.03 | S. cerevisiae deletion strains, locus YLR268W, strain sec22, active compounds read low 1 | S. cerevisiae deletion strains, locus YLR330W, strain CHS5, active compounds read low 1.01 | S. cerevisiae deletion strains, locus YLR342W, strain FKS1 (second series), active compounds read low 1.01 | S. cerevisiae deletion strains, locus YLR371W, strain rom2, active compounds read low 1.02 | S. cerevisiae deletion strains, locus YLR418C, strain cdc73, active compounds read low 1 | S. cerevisiae deletion strains, locus YML016C, strain PPZ1, active compounds read low 1.01 | S. cerevisiae deletion strains, locus YML032C, strain rad52, active compounds read low 1.02 | S. cerevisiae deletion strains, locus YML124C, strain tub3, active compounds read low 0.998 | S. cerevisiae deletion strains, locus YMR078C, strain ctf18, active compounds read low 1 | S. cerevisiae deletion strains, locus YMR223W, strain ubp8, active compounds read low 1.01 | S. cerevisiae deletion strains, locus YMR263W, strain SAP30, active compounds read low 1.02 | S. cerevisiae deletion strains, locus YMR307W, strain GAS1, active compounds read low 0.961 | S. cerevisiae deletion strains, locus YNL067W, strain RPL9B, active compounds read low 1.01 | S. cerevisiae deletion strains, locus YNL128W, strain TEP1, active compounds read low 1.02 | S. cerevisiae deletion strains, locus YNL153C, strain GIM3, active compounds read low 1.02 | S. cerevisiae deletion strains, locus YNL233W, strain BNI4, active compounds read low 1.01 | S. cerevisiae deletion strains, locus YNL250W, strain rad50, active compounds read low 1.01 | S. cerevisiae deletion strains, locus YNL271C, strain bni1, active compounds read low 1.01 | S. cerevisiae deletion strains, locus YNL298W, strain CLA4, active compounds read low 1.01 | S. cerevisiae deletion strains, locus YNL307C, strain MCK1, active compounds read low 1.01 | S. cerevisiae deletion strains, locus YNL322C, strain KRE1, active compounds read low 1.01 | S. cerevisiae deletion strains, locus YNR052C, strain pop2, active compounds read low 1.01 | S. cerevisiae deletion strains, locus YOL006C, strain TOP1, active compounds read low 0.995 | S. cerevisiae deletion strains, locus YOL012C, strain htz1 1.11 | S. cerevisiae deletion strains, locus YOL147C, strain pex11, active compounds read low 0.998 | S. cerevisiae deletion strains, locus YOR061W, strain CKA2, active compounds read low 1.01 | S. cerevisiae deletion strains, locus YOR069W, strain VPS5, active compounds read low 1.01 | S. cerevisiae deletion strains, locus YOR136W, strain idh2, active compounds read low 1 | S. cerevisiae deletion strains, locus YOR144C, strain elg1, active compounds read low 0.997 | S. cerevisiae deletion strains, locus YOR184W, strain ser1, active compounds read low 1.01 | S. cerevisiae deletion strains, locus YOR316C, strain cot1, active compounds read low 1.01 | S. cerevisiae deletion strains, locus YPL055C, strain LGE1, active compounds read low 1.04 | S. cerevisiae deletion strains, locus YPL241C, strain CIN2, active compounds read low 1.01 | S. cerevisiae deletion strains, locus YPR119W, strain clb2, active compounds read low 0.997 | S. cerevisiae deletion strains, locus YPR141C, strain kar3, active compounds read low 1.01 | S. cerevisiae deletion strains, locus YPR163C, strain tif3, active compounds read low 1 | S. cerevisiae deletion strains, locus YPR167C, strain met16, active compounds read low 1.01 | S. cerevisiae deletion strains, strain wtn01, active compounds read low 0.982 | S. cerevisiae strains, strain wild type, active compounds read low 1.02
